Reference: PubChem BioAssay AID504891 (National Center for Advancing Translational Sciences (NCATS), 2011)
Among all 390,000 compounds or so, about 35 (0.009%) were called active. Roughly 6% stayed inconclusive and do not appear here. The sample holds actives, similar compounds and a random draw of the others, so the mix is not that of the screen. Calls come from the whole dose curve; as a rule, active = well fitted inhibition curve with a large enough effect in the polarisation, with a control signal flat (not every such curve was filed as active); inconclusive = small, poorly fitted or top-dose-only effect, or effect the other way, or a change in a side signal; inactive = no such curve, though single readings can be large or run the other way; the % refers to the polarisation.

Molecular target: Peptidyl-prolyl cis-trans isomerase NIMA-interacting 1 (Homo sapiens) (UniProt Q13526)
Sequence (Q13526 whole entry, looked up): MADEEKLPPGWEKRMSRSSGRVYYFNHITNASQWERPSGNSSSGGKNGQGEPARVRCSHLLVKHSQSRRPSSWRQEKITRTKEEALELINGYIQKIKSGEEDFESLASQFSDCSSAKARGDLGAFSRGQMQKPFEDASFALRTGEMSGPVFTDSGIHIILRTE
Assay: qHTS Assay to Find Inhibitors of Pin1
Details: Pin1 FP peptide displacement, HiFluor488, 10 min; series mostly up to 115 µM
Source text: NIH Molecular Libraries Probe Production Network [MLPCN]
NIH Chemical Genomics Center [NCGC]
The unique chemical properties of Pro allow for the adoption of two completely distinct amide bond conformations (cis and trans). Peptidyl-prolyl cis/trans isomerases (PPIases) are evolutionary conserved enzymes that catalyze cis/trans isomerization of peptidyl-prolyl peptide bonds. Distinct from all other PPIases such as cyclophilins and FK506-binding proteins (FKBPs), Pin1 binds a subset of phos.Ser/Thr-Pro-containing proteins using its protein-targeting WW domain and isomerizes only specific phos.Ser/Thr-Pro bonds, which cannot be effectively catalyzed by other known PPIases.
Pin1-catalyzed conformational regulation can control a spectrum of activities of many key regulators in diverse cellular processes such as cell growth, genotoxic and other stress responses, immune response, germ cell development, neuronal differentiation and survival. Pin1 has emerged as a novel molecular timer that modulates its multiple targets at various steps of a given cellular process to synergistically control the amplitude and duration of a cellular response or process. Importantly, Pin1 is tightly regulated by multiple levels and its deregulation has an important role in a growing number of pathological conditions, including cancer, Alzheimer's disease, aging, asthma and microbial infection, providing a potentially new therapeutic option.
The goal of this screen is to find small-molecule inhibitors of Pin1 using a fluorescence polarization competition assay. A HiFluor-488-labeled peptide binds to the active site of Pin1 and can be displaced by compounds. Compounds were screened as a concentration-titration series that ranged from 57 uM to 0.7 nM.
NCGC Assay Protocol Summary:
Pin1 (0.6 uM) was dispensed into black, solid 1536-well plates at 2 uL/well in 10 mM HEPES (pH 7.5), 10 mM NaCl, 0.01% Tween20, 1 mM DTT, and 1% glycerol. Then, 23 nL of compounds or DMSO were delivered to each well using a pin tool. Two uL of Pin1-1b-HiFluor488 peptide (10 mM HEPES (pH 7.5), 10 mM NaCl, 0.01% Tween20, 1 mM DTT, and 1% glycerol, 0.02 uM Pin1-1b-HiFluor488) was then dispensed, and plates were incubated at room temperature for 10 min. The plates were measured on a ViewLux plate reader for fluorescence polarization signal using a 480/20 nM nm excitation filter and 540/25 nM nm S and P emission filters with a 20 second exposure. The %Activity was determined from the corrected fluorescence polarization values. Unlabeled Pin1-1c peptide was used as a control (3.5 mM two-fold serial; 20 uM final concentration) along with a 1x (0.3 uM) and 0x (no-enzyme) Pin1 enzyme control to normalize %Activity of identified inhibitors; 0x enzyme values corresponded to 100%Activity (full inhibition), while 1x Pin1 enzyme values were used to normalize 0%Activity (no inhibition).
Concentration-response curves were fitted to the signals arising from the resulting fluorescence polarization. The concentration-effect curves were then classified based on curve quality (r2), response magnitude and degree of measured activity, and compounds were subsequently categorized based on their curve class.
Keywords: Peptidyl prolyl isomerase, Pin1, fluorescence polarization, MLSMR, MLPCN, NIH Roadmap, qHTS, NCGC

activity, negative = inhibition, inactive:
CCCOc1ccc(NC(=O)CC2C(=O)N(c3ccccc3)C(=O)N2Cc2ccco2)cc1 (stereo not given)
O=C(c1ccco1)n1nc(-c2ccc(Cl)cc2)nc1NCc1ccccc1
O=C(NCc1ccccn1)[C@]1(C(F)(F)F)C[C@H](CCc2ccccc2)CCCO1
Cc1cccc(CNC(=O)c2cnc3sc(N4CCCCC4)nn3c2=O)c1
Oc1ccc(Br)cc1C1C=C(c2ccc3c(c2)OCO3)NC(c2ccc(Cl)cc2)N1 (stereo not given)
COc1ccc(C(=O)N(Cc2ccccc2)Cc2ccc(OC)c(COc3ccc(NC(C)=O)cc3)c2)c(O)c1
CC(C)(C)c1ccc(C(=O)NCC(c2ccc(Cl)cc2)N2CCOCC2)cc1 (stereo not given)
Cc1ccc(S(=O)(=O)N2CCN(c3nc(-n4cnc5ccccc54)nc4ccccc34)CC2)cc1
COc1ccc(-c2ccc(C3C4C=CCCC4(C)C(=O)N3Cc3ccccc3)c(F)c2)cc1OC (stereo not given)
Cc1ccc(-c2nc3ccccn3c2Nc2ccc(F)cc2)o1
CN1CCOc2cc(S(=O)(=O)N3CCN(S(=O)(=O)c4c(F)cccc4F)CC3)cnc21
CC(C)c1ccc(NC(=O)C2CCN(c3nc(-c4ccc(C(C)C)cc4)no3)CC2)cc1
Cc1ccc(CNC(=O)CSc2c(C)cnc3c2c(=O)n(C)c(=O)n3C)cc1
COc1ccc(C2Nc3ccccc3C(=O)N2Cc2ccc(Cl)cc2)cc1COc1ccc(NC(C)=O)cc1 (stereo not given)
COc1ccc(C2Nc3cccc(OC)c3C(=O)N2Cc2ccccc2)cc1COc1ccc(NC(C)=O)cc1 (stereo not given)
CCCN1CCC(=O)N(C(CSc2ccc(C)cc2)Cc2ccccc2)CC1 (stereo not given)
O=C1CCCC2=C1[C@@]1(CCC(c3ccccc3)C1)N=C(Nc1nc3ccccc3o1)N2 (stereo not given in full)
COc1ccc(N2CCN(S(=O)(=O)c3ccc4c(c3)CC(=O)N4)CC2)cc1
COc1cc(OC)cc(C(=O)Nc2cc3nn(-c4ccccc4)nc3cc2Cl)c1
N#CN1CCC(NS(=O)(=O)c2cccc(F)c2)C1 (stereo not given)
O=C(COc1ccccc1)NCc1ccc2c(c1)CCN2C(=O)c1ccc(F)cc1
COc1cccc(C(=O)N(Cc2cccc(Cl)c2)Cc2ccco2)c1
N#CN1CCC(NC(=O)c2ccc(F)cc2)CC1
CN(C)c1ccc(C(=O)NCC(=O)OC(C(=O)Nc2cc(C(F)(F)F)ccc2Cl)c2ccccc2)cc1 (stereo not given)
O=[S+]([O-])(c1ccc2c(c1)OCCO2)N1CCN([S+](=O)([O-])c2c(Cl)cc(Cl)cc2Br)CC1
COC(=O)c1ccccc1NC(=O)c1ccc(C#N)cc1
COc1ccc(CNC(=O)c2ccc3c(c2)nc2n3CCOC2)c(OC)c1
CC1CCC2(CC1)N=C(c1ccccc1)C(=O)N2CC(=O)Nc1ccc(F)c(Cl)c1 (stereo not given)
COc1ccc(C2Nc3ccccc3C(=O)N2Cc2ccc(CNC(=O)CO)cc2)cc1COc1ccc(NC(C)=O)cc1 (stereo not given)
CCn1c(C)c(C)c2cc(C(=O)NCCc3cc(OC)ccc3OC)ccc21
CC(C)(C)NS(=O)(=O)c1cccc(Nc2nn3c(=O)c4ccccc4nc3s2)c1
O=S1(=O)N=C(Oc2cccc(Br)c2)c2ccccc21
CN(Cc1cncn1C)c1ncnc2ccc(-c3ccc4c(c3)OCO4)cc12
CCCCn1c(=O)c2oc3ccccc3c2n(CC(=O)Nc2ccccc2OC)c1=O
COc1ccc(OC)c(NC(=O)CSc2nc3ccccc3nc2N2CCCCC2)c1
COc1ccc(CN(Cc2ccccc2)C(=O)c2ccc(O)cc2)cc1COc1ccc(NC(C)=O)cc1
CCOc1ccccc1C(=O)Nc1ccc(S(=O)(=O)N2CCCCC2c2cccnc2)cc1 (stereo not given)
COC(=O)c1ccc(NC(=O)c2cnn(-c3ccc(Cl)cc3)c2C2CCN(C(=O)OC(C)(C)C)CC2)cc1
Cc1ccc(NC(=O)c2cc3cc(C)ccc3n2C)cc1
CCOc1ccc2oc(=O)cc(CN3CCN(C(=O)c4ccc(F)cc4)CC3)c2c1
COc1cc(OC)c(NC(=O)c2nc(-c3ccncc3)no2)cc1Cl
COC(=O)c1cnn(-c2ccc(C(=O)Nc3ccc(OC(F)(F)F)cc3)cc2)c1N
O=C(O)c1ccc(Cn2c(SCc3ccc(F)cc3)nc3ccncc32)cc1
CCc1ccccc1NC(=O)N1CCC2(CC1)Oc1ccccc1C(=O)N2Cc1ccccc1F
CC(CNC(=O)c1nnc(Cc2cccc(F)c2)o1)c1ccccc1 (stereo not given)
O=C(CSc1nc(-c2cccc(F)c2)[nH]c1-c1ccccc1)Nc1ccc2c(c1)OCO2
O=[S+]([O-])(c1ccc(OC(F)(F)F)cc1)N1CCN([S+](=O)([O-])c2ccc3c(c2)OCCO3)CC1
Cc1nn2c(=O)cc(COC(=O)c3ccccc3NC(=O)COc3ccccc3C)nc2s1
Oc1ccc(/C=C/c2c(F)cccc2F)c2cccnc12
COc1cccc(OC2=NS(=O)(=O)c3ccccc32)c1 25% [at 163 µM]
COCCNS(=O)(=O)c1cc(-c2nn3c(C)nnc3c3ccccc23)ccc1C
CS(=O)(=O)c1ccc(-c2nnc(NC(=O)c3ccc4c(c3)OCCO4)o2)cc1
O=S(=O)(NCCc1nnc2ccc(SCc3ccc(Cl)cc3Cl)nn12)c1ccccc1
Cc1noc(C)c1-c1ccc2ncnc(NCc3ccc4[nH]ccc4c3)c2c1
O=C(CNC(=O)c1ccc(Cl)c(C(F)(F)F)c1)OC(C(=O)Nc1cc(C(F)(F)F)ccc1Cl)c1ccccc1 (stereo not given)
O=S(=O)(c1ccc2nc(NCc3ccccc3Cl)ccc2c1)N1CCCCC1
COc1ccc(CNC(=O)CSc2n[nH]c(-c3ccc(F)cc3)n2)cc1
COc1ccc(N2CCN(C(=O)c3c(C)oc4nc(C)nc(N5CCCC5)c34)CC2)cc1
COC(=O)C(CC(C)C)NS(=O)(=O)c1cc(Br)ccc1Br (stereo not given)
Cc1ccc(-c2nc3ccccn3c2Nc2c(C)cccc2C)o1
Cc1cccc(C(=O)NCCc2nc3ccccc3n2Cc2ccccc2Cl)c1
NC(=O)C1CCN(C(=O)c2cccc(NC(=O)c3nsc4ccccc34)c2)CC1
Cc1ccc(C)c(N2CCN(C(=O)C3CCC(CNS(=O)(=O)c4cccs4)CC3)CC2)c1 (stereo not given)
CCN(Cc1ccccc1)C(=O)c1cn(-c2cccc(OC)c2)c(=O)c2ccccc12
Cc1ccccc1CNC(=O)C(=O)NCC(c1cccs1)S(=O)(=O)c1cccs1 (stereo not given)
Cc1ccc(C(=O)NC2CCN(C#N)CC2)cc1
CCOC(=O)N1CCc2c(sc3c2c(=O)n(Cc2ccccc2)c(=O)n3CC(=O)Nc2cccc(C)c2)C1
O=C(NC1CC(=O)N(c2ccc(F)cc2)C1)c1ccc(S(=O)(=O)N2CCCC2)cc1 (stereo not given)
O=C1C(F)N([S+](=O)([O-])c2ccc3c(c2)OCCO3)CCN1[S+](=O)([O-])c1c(F)cccc1F (stereo not given)
Cn1c(=O)oc2cc(S(=O)(=O)CCC(=O)NCCc3ccc(Cl)cc3)ccc21
O=C(CNC(=O)c1ccc(Cl)cc1Cl)OC(C(=O)Nc1cc(C(F)(F)F)ccc1Cl)c1ccccc1 (stereo not given)
O=C(c1ccc2c(c1)N(Cc1ccccc1)C(=O)c1ccccc1S2(=O)=O)N1CCC(Cc2ccccc2)CC1
O=C(c1ccccc1F)N1CCC(c2nc3c(nnn3Cc3cccc(F)c3)c(=O)[nH]2)CC1
O=C1NS(=O)(=O)c2ccccc21
Cc1noc(C)c1-c1ccc2ncnc(NCc3ccc(F)c(F)c3)c2c1
COc1cccc(Cn2c(SCc3ccc(C(=O)N4CCC(C)CC4)cc3)nc3ccncc32)c1
C=C1CCN(Cc2ccc(OC)cc2)S(=O)(=O)c2ccccc21
COc1ccccc1Cc1nc2ccccc2nc1SCC(=O)N1CCCc2ccccc21
CCc1cc2c(cc3c(=O)n(CC(=O)N4CCN(c5cc(Cl)ccc5C)CC4)ncn32)s1
CCCCN(C)CCCNC(=O)CN1N=C(c2ccc(OC)cc2)CCC1=O
COc1ccc(C2=Nn3c(nnc3-c3ccccc3O)SC2)cc1
COc1ccccc1/C=C/c1nc(C#N)c(NC(C)c2ccccc2)o1 (stereo not given)
CCC(=O)N1CCc2cc(CNS(=O)(=O)c3ccc(Br)s3)ccc21
CC1CCCN(S(=O)(=O)c2ccc3[nH]c(=O)cc(C(=O)NCCc4ccc(Cl)cc4)c3c2)C1 (stereo not given)
Cc1ccccc1CN1CCC(CNC(=O)c2cc3ccc4cccnc4c3[nH]2)CC1
O=C(CSCc1cnn(-c2ccccc2)c1-n1cccc1)NCc1ccc(Cl)cc1
COc1ccc(Cn2cc(C(=O)c3ccc(C)cc3)c(=O)c3cc(OC)c(OC)cc32)cc1
CCOC(=O)c1ccc(NC(=O)CC2C(=O)N(c3ccccc3)C(=O)N2Cc2cccs2)cc1 (stereo not given)
COc1ccc(OC)c(NC(=O)C2CCN(S(=O)(=O)c3ccc(C)cc3)CC2)c1
CC1CCCCN1S(=O)(=O)c1ccc(F)c(C(=O)Nc2ccccc2C(F)(F)F)c1 (stereo not given)
Brc1ccc2c(c1)NC(c1cccnc1)=NC(c1ccccc1)=N2
O=C1CC(c2ccccc2)CC2=C1C(c1ccco1)n1nc(C(F)(F)F)nc1N2 (stereo not given)
N#Cc1nc(NCc2ccc(Cl)c(Cl)c2)c2ncn(CCCO)c2n1
O=c1c2ccccc2nc2sc(Nc3ccc(Oc4ccccc4)cc3)nn12
O=S(=O)(c1ccc2c(c1)OCCO2)N1CCN(S(=O)(=O)c2cc(F)ccc2F)CC1
